Measured values published in PubChem BioAssay (NCATS).
The source made the active and inactive calls. The call rests on the fitted dose curve; in most records, active means well fitted curve in the direction sought with a large enough effect (not every such curve was filed as active); inconclusive means small, poorly fitted or top-dose-only effect, or effect the other way, or another doubt; inactive means no such curve, though single readings can be large or run the other way.

Target: Pyruvate kinase PKM (Homo sapiens) (UniProt P14618)
Sequence (P14618 whole entry, looked up): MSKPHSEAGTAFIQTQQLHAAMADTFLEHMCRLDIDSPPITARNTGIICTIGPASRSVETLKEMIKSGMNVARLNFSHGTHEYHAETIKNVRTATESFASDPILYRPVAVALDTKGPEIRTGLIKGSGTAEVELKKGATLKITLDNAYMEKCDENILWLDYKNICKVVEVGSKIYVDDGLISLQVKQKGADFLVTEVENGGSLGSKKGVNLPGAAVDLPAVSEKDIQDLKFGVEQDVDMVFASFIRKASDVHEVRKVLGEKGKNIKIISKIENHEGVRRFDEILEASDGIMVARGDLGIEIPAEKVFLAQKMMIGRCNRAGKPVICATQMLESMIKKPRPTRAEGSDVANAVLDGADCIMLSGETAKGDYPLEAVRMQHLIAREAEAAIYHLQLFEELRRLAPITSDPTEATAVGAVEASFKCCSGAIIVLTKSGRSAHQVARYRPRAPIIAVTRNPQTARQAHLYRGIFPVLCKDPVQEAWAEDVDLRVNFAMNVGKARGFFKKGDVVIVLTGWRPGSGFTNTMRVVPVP
Assay: qHTS Assay for Activators of Human Muscle Pyruvate Kinase (AID 954);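 further: 0% = uninhibited enzyme and -100% = no enzyme or full thiadiazolimine inhibition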
Conditions: purified human muscle pyruvate kinase, luciferase-coupled luminescence, 1 h; series mostly up to 57.5 µM; activity change, negative = inhibition: at the top concentration
Experimental: NIH Molecular Libraries Screening Centers Network [MLSCN]
NIH Chemical Genomics Center [NCGC]
Wael M. Rabeh, Lyudmila Nedyalkova and Hee-Wan Park [Structural Genomics Consortium, 100 College St. Toronto, Ontario, Canada]
Human pyruvate kinase muscle 2 enzyme was supplied as a highly purified (>95% pure) preparation by the Structural Genomics Consortium in Toronto (Ontario, Canada) and was assayed for its ability to generate ATP from ADP using phosphoenolpyruvate (PEP) as a substrate. ATP generation was detected in a coupled reaction by luciferase-mediated luminescence, an ATP-dependent process. Pyruvate kinase substrates, PEP and ADP, were present in the assay at Km and approximately […]-fold below Km respectively. The enzyme was assayed at an intermediate level of activity to screen for inhibitors and activators.
NCGC Assay Protocol Summary:
Three uL of substrate mix (final concentration, 50 mM imidazole pH 7.2, 50 mM KCl, 7 mM MgCl2, 0.5 mM PEP, 0.1 mM ADP, 0.01% Tween 20, 0.05% BSA) was dispensed into 1536 well plates. 23 nL of compound were delivered by a pin tool and 1 uL of enzyme mix (final concentration, 0.1 nM pyruvate kinase, 50 mM imidazole pH 7.2, 0.05% BSA) was added. Plates were incubated at room temperature for 1 hour. Two uL of detection and kinase stop mix (PKLight, Cambrex) was added, the plates centrifuged, and luminescence read by a ViewLux (Perkin Elmer) at 5 second exposure/plate. Data were normalized to the uninhibited and AC100 inhibition (no enzyme or 110 uM N-methyl-2,3-diphenyl-1,2,4-thiadiazol-5-imine; CID: 682802; LOPAC-S-4063). To monitor activation, 0.3 nM pyruvate kinase was included in one control column.

Row | Structure (SMILES) | activity change, negative = inhibition | outcome
1 | Cc1ccc2c(c1)C(N1CCN(C)CC1)=Nc1cccnc1N2 | -4.98% (inactive) | 
2 | CCCc1c(-c2ccc(O)cc2)nn(-c2ccc(O)cc2)c1-c1ccc(O)cc1 | -10.2% (inactive) | 
3 | Cc1cc2c(cc1Cl)N(C(=O)Nc1ccnc3ccccc13)CC2 | -11.5% (inactive) | 
4 | O=c1onc2n1-c1cc(Br)ccc1OC2 | -29.6% (inactive) | 
5 | CC(C)NC[C@H](O)COc1ccc(CC(N)=O)cc1 |  | inactive
6 | COc1ccc(NC(=O)c2ccc(-c3ccc(-c4noc(C)n4)cc3C)cc2)cc1N1CCN(C)CC1 | 1.34% (inactive) | 
7 | Nc1ccc(-c2ccc3ccccc3n2)cc1 | -76% (inactive) | 
8 | N=C(N)c1ccc(OCCCCCOc2ccc(C(=N)N)cc2)cc1 (tested in a mixture with another compound) | -29% (inactive) | 
9 | NC(=O)CNCCC(c1ccccc1)c1ccccc1 | 3.56% (inactive) | 
10 | NCCCNCCCCNCCCN | -6.81% (inactive) | 
11 | O=C(O)C1=CCCN(CCON=C(c2ccccc2)c2ccccc2)C1 | -29.8% (inactive) | 
12 | CCSC(=N)N | -9.85% (inactive) | 
13 | NCCCCN=C(N)N | -2.95% (inactive) | 
14 | NCCNS(=O)(=O)c1cccc2c(Cl)cccc12 | -25.7% (inactive) | 
15 | NC(N)=NC(N)=Nc1cccc(Cl)c1 | -34% (inactive) | 
16 | COc1ccc(-c2ccc(N)[n+](CCCC(=O)O)n2)cc1 | -6.39% (inactive) | 
17 | CC(C)Cn1c(=O)n(C)c(=O)c2[nH]cnc21 | -5.47% (inactive) | 
18 | O=C(O)C1CCNCC1 | -18.6% (inactive) | 
19 | CCCC(=O)NCCc1c2n(c3ccc(OC)cc13)CCCc1ccccc1-2 | -21.1% (inactive) | 
20 | CC[C@@H]1Cc2cc(O)ccc2C2=C1c1ccc(O)cc1C[C@H]2CC | 10.1% (inactive) | 

Row | Structure (SMILES) | activity change, negative = inhibition | outcome
21 | COc1cc(CNC(=O)CCCCCCC(C)C)ccc1O | -4.84% (inactive) | 
22 | C[C@H](NC(=O)/C(C#N)=C/c1ccc(O)c(O)c1)c1ccccc1 | -17.4% (inactive) | 
23 | NC(=O)c1ccccc1 | 11.2% (inactive) | 
24 | COc1ccc2c(c1)c(CC(=O)O)c(C)n2Cc1ccc(Cl)cc1 | -32.9% (inactive) | 
25 | O=c1ccc2c(OCCCCc3ccccc3)c3ccoc3cc2o1 | -14.5% (inactive) | 
26 | CC(=O)C(C)=O | -6.3% (inactive) | 
27 | C=CC[C@H](N)C(=O)O | -8.53% (inactive) | 
28 | CC(N)=O | -8.8% (inactive) | 
29 | O=C(O)c1ccccc1Nc1ccccc1 | -21.2% (inactive) | 
30 | NC(N)=[N+]1CCc2ccccc2C1 | -7.75% (inactive) | 
31 | CCCCCCC/C=C\CCCCCCCCC(=O)O | -16.1% (inactive) | 
32 | Cc1nc(N=Nc2ccc(S(=O)(=O)O)cc2S(=O)(=O)O)c(COP(=O)(O)O)c(C=O)c1O | -15.8% (inactive) | 
33 | C[C@H](O)C(=O)C1=Nc2c(nc(N)[nH]c2=O)NC1 | -13.3% (inactive) | 
34 | NC1(C(=O)O)CC1 | -20.5% (inactive) | 
35 | COc1ccccc1N1CCN(CCCCN2C(=O)c3ccccc3C2=O)CC1 | -14.8% (inactive) | 
36 | Nc1nc2[nH]c(=O)cnc2c(=O)[nH]1 | -2.82% (inactive) | 
37 | N#C/C(=C\c1ccc(O)c(O)c1)C(=O)NCCc1ccccc1 | -36.8% (inactive) | 
38 | O=C(O)c1cc(=O)cc(C(=O)O)[nH]1 | -25.7% (inactive) | 
39 | Oc1ccc(Cn2cc[nH]c2=S)cc1 | -6.85% (inactive) | 
40 | CNC(=O)c1cc2c(cn1)[nH]c1ccccc12 | -42.6% (inactive) | 
